Assay outcomes as filed in PubChem.
A selection: hits, their analogues and other compounds. The true share with any hit is near 3.4%.
TEAD-YAP block: TEAD-YAP interaction inhibition. 640,000 compounds, 1.4% hits. HEK-TIYL cells, TEAD-Gal4/YAP UAS-luciferase luminescence. AID 1259422. inhibition, % at 9.12 µM; in the data active = inhibition above about 32%
MITF inh: blocks human microphthalmia-associated transcription factor; inhibition, % at 2.6 µM; 650,000 compounds, 0.91% hits; AlphaScreen MITF homodimerization, bead proximity signal; O75030; in the data active = inhibition above about 50%
FBW7 act: human FBW7 E3 ligase activation, primary screen. Q969H0. AlphaScreen FBW7–phospho-cyclin E peptide binding, activator screen. normalized activity (activation), % at 26.1 µM. 650,000 compounds, 0.13% hits. AID 1259310; in the data active = normalized activity above about 1.9%;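 also: purified mutant Fbw7 with reduced substrate affinity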
GPR151 activ: activates the human receptor GPR151. AID 1508602. 650,000 compounds, 1% hits. PathHunter beta-arrestin GPR151 cells, luminescence. activation, % at 11.2 µM; in the data active = activation above about 4.9%
Target sequence (Q8TDV0 whole entry, looked up): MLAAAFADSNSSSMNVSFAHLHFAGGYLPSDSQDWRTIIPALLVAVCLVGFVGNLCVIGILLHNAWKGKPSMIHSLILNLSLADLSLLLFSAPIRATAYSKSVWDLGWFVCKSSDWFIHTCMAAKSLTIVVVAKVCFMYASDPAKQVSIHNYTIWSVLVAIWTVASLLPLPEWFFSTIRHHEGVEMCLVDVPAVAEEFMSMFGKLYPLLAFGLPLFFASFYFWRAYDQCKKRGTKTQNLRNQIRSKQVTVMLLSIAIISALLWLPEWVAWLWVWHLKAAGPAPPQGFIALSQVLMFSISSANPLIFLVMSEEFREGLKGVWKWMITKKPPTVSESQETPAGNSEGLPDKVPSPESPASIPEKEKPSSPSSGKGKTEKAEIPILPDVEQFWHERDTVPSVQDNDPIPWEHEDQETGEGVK
Each line names hits and unclear results; the compound was inactive in the other large screens; ! = not confirmed by another sample.

c1ccc(CCNc2ncnc3c2c(-c2ccccc2)cn3-c2ccccc2)cc1	none
Cc1ccc(C(=O)Nc2ccc(F)cc2)cc1S(=O)(=O)N1CCCCCC1	none
CNC(=O)CN(c1cccc(Cl)c1)S(=O)(=O)c1ccc(OC)cc1	TEAD-YAP block 45
Cc1ccc2nc(-c3ccc(O)cc3O)cn2c1	TEAD-YAP block 80
O=C(Nc1cccc(O)c1)c1cc(-c2ccc(O)cc2)on1	TEAD-YAP block 65
COc1cc(C=O)ccc1OCC(=O)Nc1c(C)n(C)n(-c2ccccc2)c1=O	none
COc1ccc(-c2cccc3cnc(NC4CCC(C(=O)N5CCCC5)CC4)nc23)cc1F (stereo not drawn)	TEAD-YAP block 83!
NC(=O)c1ccc(-c2nc(N)c3ncn(-c4ccccc4)c3n2)cc1	TEAD-YAP block 55
CCOc1cc(C2C(C#N)=C(N)Oc3n[nH]c(-c4ccccn4)c32)ccc1O (stereo not drawn)	none
COC(=O)c1c(C=O)c2ccccc2n1S(C)(=O)=O	none
Cn1cccc1CN1CCN(Cc2ccc(Br)cc2)CC1	none
CN(C)CCNc1ccnc2c(-c3ccccc3F)cnn12	TEAD-YAP block 62.6
COc1ccc(C2(O)CN(c3cc(OC)ccc3OC)C3=[N+]2CCCS3)cc1 (stereo not drawn)	none
COc1ccc2cc3cc(C(=O)NC4CC4)sc3nc2c1	TEAD-YAP block 74
COC(=O)CNC(=O)c1cc2nc(-c3ccc(C)c(C)c3)cc(C(F)(F)F)n2n1	none
Cc1[nH]c2ccccc2c1C(c1ccncc1)N1CCC(C)CC1 (stereo not drawn)	none
CC1=C(C)CC2C(=O)N(c3cccc(Br)c3)C(=O)C2C1 (stereo not drawn)	none
c1cncc(CNc2nc(N3CCOCC3)nc3c2ncn3-c2ccsc2)c1	TEAD-YAP block 45.2
Clc1ccc(N2CCN(Cc3ccoc3)CC2)cc1	none
COc1ccc(CCNc2nc(Nc3ccc4ncccc4c3)nc3nc[nH]c23)cc1	TEAD-YAP block 50
CCOc1cc(C2C(C(=O)OC)=CN(Cc3ccc(OC)c(OC)c3)C=C2C(=O)OC)ccc1O	TEAD-YAP block 48
Cc1nc(NC(=O)c2ccco2)ccc1I	TEAD-YAP block 39
Cc1ccc2sc(N3CCN(C(=O)CCc4ccccc4)CC3)nc2c1C	none
CC(=O)Nc1ccc(Nc2nc(-c3ccccc3)nc3c2ncn3-c2ccsc2)cc1	TEAD-YAP block 37
O=c1c(-c2ccc(Cl)cc2)c(N2CCN(c3ccccc3)CC2)c1=O	TEAD-YAP block 60
COc1cc(NC(=O)Cc2cn(-c3ccc(N4CCCC4CO)nn3)c3ccccc23)cc(OC)c1OC (stereo not drawn)	none
COc1cc(C)c(/C=C2/C(=O)NC(=O)N(Cc3ccco3)C2=O)cc1C(C)C	MITF inh 69
Cc1ccc(NC(=O)COc2c(C)cccc2C)c(Br)c1	FBW7 act 2.5
COC(=O)c1ccc(Oc2c(C(F)(F)F)oc3cc(O)ccc3c2=O)cc1	none
CCCCNC(=O)CCCn1c(=S)[nH]c2ccc(Br)cc2c1=O	none
O=C(O)CCCN1C(=O)/C(=C\c2ccc(OC(F)F)cc2)SC1=S	TEAD-YAP block 59
CC(=O)c1cccc(-c2cnc3c(NC(CO)C(C)C)nccn23)c1 (stereo not drawn)	none
O=C(COC(=O)c1c2c(nc3ccccc13)CCC2)c1ccc[nH]1	none
COC(=O)c1ccccc1NC(=O)CN(c1ccccc1OC)S(C)(=O)=O	none
CCNc1nc(NC(C)CC)nc(ON=C(C)C)n1 (stereo not drawn)	TEAD-YAP block 36
Cc1cc2nc(N3CCCN(Cc4c(C)nc5sccn45)CC3)nc(C)c2cc1C	TEAD-YAP block 32
Cc1cccc(NC2=NC(=S)N(c3ccc(Cl)cc3)C23CCCCC3)c1	none
CCCNc1ccnc2c(-c3ccsc3)cnn12	TEAD-YAP block 54
CS(=O)(=O)N1CCN(C(=O)c2cccnc2)CC1	none
C=CCN1/C(=C/c2cc[n+](C)cc2)Sc2ccccc21	TEAD-YAP block 87
CCC(=O)NC(c1ccccc1Cl)c1ccc2cccnc2c1O (stereo not drawn)	TEAD-YAP block 89
O=C(O)CCN1C(=O)/C(=C\c2cccc(O)c2)SC1=S	none
CCCNc1ccnc2c(-c3ccc(N)cc3)cnn12	TEAD-YAP block 76
COc1cccc(CN2CCN(Cc3cccc4nccnc34)[C@@H](C)C2)c1	none
CCCc1ccc(C(=O)Nc2nc3ccccc3s2)cc1	TEAD-YAP block 38.0
COc1cccc(C2Oc3c(OC)cccc3C3CC(c4ccc(C)o4)=NN32)c1 (stereo not drawn)	TEAD-YAP block 37.6
COc1ccc(-c2noc(-c3cccc(C)c3)n2)cc1	none
CCOC(=O)c1c(N)sc(C(=O)OC)c1CC(=O)OC	none
COc1ccccc1NC(=O)C(=O)N/N=C/c1ccc2c(c1)OCO2	none
CN(C1=C(Cl)C(=O)N(c2cccc(Cl)c2)C1=O)c1ccccc1	TEAD-YAP block 33
CC(=O)Nc1ccc(Nc2nc(-c3c(C)nc4ccccn34)cs2)cc1	TEAD-YAP block 50.4
Clc1ccc(CSc2nn3cnnc3s2)cc1	TEAD-YAP block 53
CCN(CC)C(=O)Cn1cnc2sc(C(=O)NCC(=O)OC)c(C)c2c1=O	none
O=C(Nc1cnc2ccccc2c1)c1ncoc1-c1cccc(Cl)c1	none
COCCn1c2ccccc2n2c(=O)n(CC(=O)Nc3ccccc3-c3ccc(C)o3)nc12	none
COc1ccc2sc(N(Cc3ccco3)C(=O)c3cc(C)on3)nc2c1	none
O=C(Nc1ccc(F)cc1)c1cc([N+](=O)[O-])ccc1Cl	TEAD-YAP block 33
Cc1nc2sccn2c1CN1Cc2ccccc2OC(c2ccccc2)C1 (stereo not drawn)	none
COc1ccc(-c2nc(-c3ccc4c(c3)C(=O)c3ccccc3-4)c(-c3ccccc3)[nH]2)cc1	none
C=CCN1C2=NCCN2c2ccccc21	none
C=CCNC(=S)N/N=C/c1ccc(C(F)(F)F)cc1	TEAD-YAP block 44
COc1cc(C(=O)Nc2ccccc2F)ccc1OCc1cccc(F)c1	none
CCC1CCc2c(sc3nc(SCC(=O)Nc4cc(Cl)ccc4C)n(-c4ccccc4)c(=O)c23)C1 (stereo not drawn)	none
CCCCC(=O)NC(c1cccc([N+](=O)[O-])c1)c1ccc2cccnc2c1O (stereo not drawn)	TEAD-YAP block 88, MITF inh 55
COc1ccc(N2C(=O)NC(=O)/C(=C/c3ccc(I)o3)C2=O)cc1	MITF inh 69
O=C(/C=C/c1ccc2c3c(cccc13)CC2)OCC(=O)c1ccc(Br)cc1	none
Cn1cnnc1-c1ccc(Nc2ncc(F)c(-c3cc(F)cc(N4CCOCC4)c3)n2)cc1	TEAD-YAP block 72
O=C(Nc1ccc(-c2nc3ccccc3c(=O)o2)cc1)C1CC1	TEAD-YAP block 48
Cc1ccccc1NC(=O)Cn1c(C)cc(=O)c2ccccc21	TEAD-YAP block 39
Cc1nc2ccccc2n1CC1CCN(CC(=O)Nc2ccc(F)cc2F)CC1	TEAD-YAP block 54.5
COC(=O)C1=CN(C)C=C(C(=O)OC)C1c1cccc(O)c1	none
O=C(Cn1ccc2ccccc2c1=O)NCc1cccs1	none
O=C(O)c1cc(S(=O)(=O)Nc2ccc(O)cc2)ccc1O	none
COC(=O)CCC(=O)NC(=S)Nc1sc(C)c(C)c1C(N)=O	TEAD-YAP block 52
Cc1nc2sc(-c3ccccc3)cc2c(=O)[nH]1	TEAD-YAP block 66
CC(C)Oc1ccc(-c2cc(C(=O)N/N=C/c3ccccc3O)[nH]n2)cc1	TEAD-YAP block 65
COc1ccc(S(=O)(=O)N2c3ccc(Cl)cc3C(C)=CC2(C)C)cc1	TEAD-YAP block 57.7
